PubChem BioAssay
The source made the active and inactive calls. Unless noted, how the calls were made is not given here.

Tests used:
[1] = system: Wnt5a (protein binding on small-molecule microarray); experiment: Wnt5a binders on small-molecule microarray, primary screen, biophysical, 635/667 nm fluorescence (AID 1142); settings: 635 nm fluorescence, higher = more signal;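 further: fluorescence read at 667 nm with signal to noise per printed feature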
[2] = cell viability in Huh7 cells, primary screen, cytotoxicity control for HCV replication inhibitor project, CellTiter-Glo luminescence, basal, 48 h (AID 1143); settings: Huh7 HCV replicon, higher = more signal, called active from +8 up or from −8 down;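 further: Huh7 hepatoma cells carrying a hepatitis C replication reporter with no stimulus; test concentration not given here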
[3] = P. aeruginosa biofilm formation inhibitors, primary screen, PAO1 strain, BacTiter-Glo luminescence, LB-PBS (AID 1144); settings: 12 h, higher = more signal
[4] = CREB reporter modulators without forskolin, primary screen, cell-based, PC12, CRE-LacZ reporter, unstimulated (AID 1145); settings: no forskolin, luminescence, 4.5 h, higher = more signal, called active from +8 up or from −8 down
[5] = CREB reporter modulators under forskolin, primary screen, cell-based, PC12, CRE-LacZ reporter, forskolin-stimulated (AID 1146); settings: luminescence, 4.5 h, higher = more signal, called active from +8 up or from −8 down;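 further: PC12 cells with 6xCRE LacZ reporter stimulated by forskolin 10 µM; beta-galactosidase reporter signal reflecting CREB driven transcription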
[6] = biological target: Streptavidin (Streptomyces avidinii) (UniProt P22629); experiment: streptavidin binders on small-molecule microarray, primary screen, artefact control for SMM compound annotation, biophysical, 635/667 nm fluorescence (AID 1147); settings: streptavidin binding, higher = more signal;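 further: signal reflects streptavidin binding to arrayed compounds as a control protein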
[7] = small-molecule binders of probe aInhba, primary screen, biochemical, small-molecule microarray, 635/667 nm fluorescence (AID 1148); settings: higher = more signal;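 further: score merges 667nm spot fluorescence with signal-to-noise for antibody binding to printed compounds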
[8] = biological target: Torsin-1A (Homo sapiens) (UniProt O14656); experiment: torsin A binders from cell lysate, primary screen, small-molecule microarray, wild-type, 635/667 nm (AID 1149); settings: COS7 hTOR1A-WT lysate, 635 nm fluorescence, higher = more signal
[9] = biological target: Torsin-1A (Homo sapiens) (UniProt O14656); experiment: small-molecule binders of mutant TOR1A in lysate, primary screen, cell lysate, small-molecule microarray, COS7 lysate, 635/667 nm fluorescence (AID 1150); settings: COS7 hTOR1A mutant lysate, 635 nm fluorescence, higher = more signal;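 further: score pools 667 nm emission and signal to noise measuring lysate protein binding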
[10] = system: Sonic hedgehog protein (Shh); experiment: small-molecule binders of Shh protein, primary screen, biochemical, small-molecule microarray, 635/667 nm fluorescence (AID 1151); settings: small-molecule microarray binding, 635 nm fluorescence; higher = more signal;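 further: Shh protein binding to compounds spotted on small-molecule microarray slides; score combines spot fluorescence intensity with signal-to-noise across triplicate slides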

Sequence of Torsin-1A (Homo sapiens) (O14656 whole entry, looked up): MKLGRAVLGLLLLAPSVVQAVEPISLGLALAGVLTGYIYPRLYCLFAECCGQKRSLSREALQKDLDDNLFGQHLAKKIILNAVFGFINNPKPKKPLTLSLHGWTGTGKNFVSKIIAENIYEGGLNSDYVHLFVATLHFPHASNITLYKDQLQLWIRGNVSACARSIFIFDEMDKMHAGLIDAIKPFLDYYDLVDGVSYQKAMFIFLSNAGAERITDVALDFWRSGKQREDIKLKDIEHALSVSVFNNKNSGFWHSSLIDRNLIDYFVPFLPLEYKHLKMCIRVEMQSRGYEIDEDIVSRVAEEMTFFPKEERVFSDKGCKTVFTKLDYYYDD
Sequence of Streptavidin (Streptomyces avidinii) (P22629 whole entry, looked up): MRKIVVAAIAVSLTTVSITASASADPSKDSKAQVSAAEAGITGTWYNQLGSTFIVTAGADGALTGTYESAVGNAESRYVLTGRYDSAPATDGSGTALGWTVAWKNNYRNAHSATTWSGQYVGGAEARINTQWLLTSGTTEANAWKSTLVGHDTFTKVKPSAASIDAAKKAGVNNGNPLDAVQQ

SMILES	composite z-score [1]	z-score [2]	z-score [3]	z-score [4]	z-score [5]	composite z-score [6]	composite z-score [7]	composite z-score [8]	composite z-score [9]	composite z-score [10]
O=C1C2C=CC(C(O)c3ccccc3)N(n3cnnc3)C2C(=O)N1Cc1ccccc1 (stereo not given)	0.068	0.455 (inactive)	-1.43 (inactive)	0.822 (inactive)	-0.5 (inactive)	0.266	0.241	0.148	-0.457	-0.189
O=C1O[C@H](c2ccccc2)[C@H](c2ccccc2)N2[C@H]1[C@@H](C(=O)Nc1nc3ccccc3s1)[C@]1(C(=O)Nc3ccc(C#CC4(O)CCCCCC4)cc31)[C@H]2c1ccc(O)cc1	0.328	-0.859 (inactive)	-0.781 (inactive)	0.802 (inactive)	0.3 (inactive)	1.34	0.293	0.417	0.164	1.82
COC(=O)[C@@]1(Cc2ccccc2N=[N+]=[N-])N=C(c2ccc(OCCCO)cc2)O[C@H]1c1ccccc1CN=[N+]=[N-]	0.171	-5.31 (inactive)	1.18 (inactive)	3.33 (inactive)	-0.412 (inactive)	-0.46	-0.0102	-0.181	-0.303	0.144
[N-]=[N+]=NCc1ccccc1C[C@]1(C(=O)N2CCCCC2)N=C(c2ccc(OCCCO)cc2)O[C@H]1c1ccccc1CN=[N+]=[N-]	0.129	-4.48 (inactive)	0.447 (inactive)	1.88 (inactive)	0.102 (inactive)	0.995	0.233	0.064	0.741	-0.0292
C#C[C@H](O[Si](C#Cc1ccccc1)(C(C)C)C(C)C)c1ccccc1	-0.0449	-1.33 (inactive)	-0.368 (inactive)	-0.258 (inactive)	6.27 (inactive)	-0.636	-0.242	-0.234	-0.543	-0.154
COC(=O)C[C@H]1O[C@]2(C(=O)N(Cc3ccccc3)c3ccc(I)cc32)[C@@H](C)[C@@H]1[Si](C)(C)c1ccc(OC)cc1	-0.213	-1.09 (inactive)	-0.135 (inactive)	-0.505 (inactive)	-0.522 (inactive)	0.0595	-0.106	-0.181	-0.0957	-0.657
Cc1ccccc1C(O)C1C=CC2C(=O)N(c3ccccc3)C(=O)C2N1Nc1ccc(C#N)cc1 (stereo not given)	0.51	0.466 (inactive)	-1.14 (inactive)	-0.133 (inactive)	1.66 (inactive)	2.17	0.816	0.261	1.58	-0.442
COCCOC(=O)N1C(=O)[C@@]2(c3cc(C#CCNC(N)=O)ccc31)[C@H](C(=O)N1CCCCCCC1)[C@H]1C(=O)O[C@H](c3ccccc3)[C@H](c3ccccc3)N1[C@@H]2c1ccccc1OCCO	0.472	-0.798 (inactive)	-0.416 (inactive)	-0.602 (inactive)	-1.01 (inactive)	0.875	0.218	0.207	0.645	1.09
O=C1O[C@H](c2ccccc2)[C@H](c2ccccc2)N2[C@H]1[C@@H](C(=O)Nc1nc3ccccc3s1)[C@]1(C(=O)Nc3ccc(C#CC4=CCCCC4)cc31)[C@H]2c1ccccc1OCCO	0.266	-4.26 (inactive)	0.331 (inactive)	0.619 (inactive)	-0.0292 (inactive)	0.841	0.0649	0.552	0.0083	1.63
O=C(NCc1ccccc1)[C@@]1(Cc2ccccc2)COC(c2ccc(OCCCO)cc2)=N1	0.369	-4.7 (inactive)	-0.607 (inactive)	-0.0157 (inactive)	-1.27 (inactive)	0.191	-0.0087	-0.0265	0.737	-0.587
COc1ccc(-c2cc3c(c(-c4ccccc4)n2)[Si](C(C)C)(C(C)C)O[C@H]3c2ccccc2)cn1	0.436	0.0834 (inactive)	0.0798 (inactive)	0.0035 (inactive)	0.411 (inactive)	-0.207	-0.0403	0.363	-0.0308	0.82
NC(=O)[C@H]1[C@@H]2C(=O)O[C@@H](c3ccccc3)[C@@H](c3ccccc3)N2[C@@H](c2ccc(O)cc2)[C@]12C(=O)Nc1ccc(C#CCCO)cc12	-0.183	0.134 (inactive)	-0.453 (inactive)	-0.258 (inactive)	0.278 (inactive)	-1.57	-0.0044	-1.39	0.806	0.35
NC(=O)NCC#Cc1ccc2c(c1)[C@]1(C(=O)N2)[C@H](C(N)=O)[C@H]2C(=O)O[C@H](c3ccccc3)[C@H](c3ccccc3)N2[C@@H]1c1ccccc1OCCO	0.0902	0.463 (inactive)	-0.258 (inactive)	0.918 (inactive)	-0.447 (inactive)	0.28	0.0091	0.247	0.396	1.18
Cc1ccc(S[C@]2(C(=O)NCCCN(C)C)CC(=O)N(Cc3ccccc3)[C@@H]2c2ccc(CO)cc2I)cc1	-0.278	-2.97 (inactive)	0.831 (inactive)	0.531 (inactive)	2.84 (inactive)	-0.0112	-0.0645	-1.84	-1.08	-0.824
COCCOC(=O)N1C(=O)[C@@]2(c3cc(C#CC4=CCCCC4)ccc31)[C@H](C(=O)NC[C@H](O)c1ccccc1)[C@H]1C(=O)O[C@H](c3ccccc3)[C@H](c3ccccc3)N1[C@@H]2c1ccc(OCCO)cc1	0.374	-2.96 (inactive)	0.329 (inactive)	0.0776 (inactive)	1.2 (inactive)	0.855	0.0446	0.481	0.0642	2.05
CC(=O)NCCCC[C@@H]1NC(=O)[C@H]2C[C@@H](C(=O)NCCCCCCN(C)C)[C@@H](c3ccc(O)cc3)N2C1=O	0.124	-0.0718 (inactive)	-0.181 (inactive)	0.281 (inactive)	0.403 (inactive)	1.36	1.12	1.6	1.21	1.79
C=CC[C@]1(C(=O)N2CCCCC2)N=C(c2ccc(OCCCO)cc2)O[C@H]1c1ccccc1N=[N+]=[N-]	0.824	-3.21 (inactive)	-0.903 (inactive)	-0.174 (inactive)	-1.18 (inactive)	1.87	0.0355	1.02	1.06	0.377
COCCCNC(=O)[C@@]1(c2ccc([N+](=O)[O-])cc2)CC(=O)N(C2CCCCC2)[C@@H]1c1ccc(CO)cc1	-0.155	-1.72 (inactive)	0.0997 (inactive)	-0.269 (inactive)	0.207 (inactive)	-0.826	-0.417	0.661	-0.699	-0.256
COc1ccc(C(=O)Nc2ccc(CN3C(=O)[C@]4(O[C@H](CCn5cc(CCO)nn5)[C@@H]([Si](C)(C)c5ccc(OC)cc5)[C@@H]4C)c4ccccc43)cc2)cc1	0.278	-7.86 (inactive)	-0.637 (inactive)	3.37 (inactive)	-1.8 (inactive)	0.863	0.279	0.421	0.638	1.99
CCCCCCc1nc(-c2cc(C)c(OC)c(C)c2)cc2c1[Si](C(C)C)(C(C)C)O[C@H]2c1ccccc1	-0.452	-0.59 (inactive)	0.368 (inactive)	-0.244 (inactive)	-0.272 (inactive)	0.0741	-0.121	-1.48	-1.07	-0.162
C=CCN1C(=O)[C@@]2(Cc3ccccc3)N=C(c3ccc(OCCCO)cc3)O[C@H]2c2ccccc21	0.358	-1.81 (inactive)	0.294 (inactive)	1.07 (inactive)	-0.984 (inactive)	0.653	0.346	0.238	1.56	1.28
COC(=O)Cn1c(C(=O)N2CCCC2)cc2c1C[C@H]1CN(C(=O)c3ccccc3)[C@@](Cc3ccccc3)(C(=O)OC)[C@@H]21	-0.0963	-0.259 (inactive)	-0.195 (inactive)	-0.572 (inactive)	-0.402 (inactive)	0.344	0.158	-0.531	-0.0683	-1.04
COC(=O)Cn1c(C(=O)N2CCCC2)cc2c1C[C@H]1CN(C(=O)c3ccccc3)[C@@](Cc3ccc(OC)cc3)(C(=O)OC)[C@@H]21	0.381	-2.77 (inactive)	0.74 (inactive)	1.72 (inactive)	1.59 (inactive)	0.927	0.711	-0.0629	0.306	-0.812
O=C(NCc1ccccc1)c1ccc(Br)cc1[N+](=O)[O-]	0.146	-0.214 (inactive)	0.635 (inactive)	0.685 (inactive)	-0.554 (inactive)	-0.453	-0.183	0.0031	-0.232	0.0923
O=C1C2C=CC(C(O)C(c3ccccc3)c3ccccc3)N(Nc3ccc([N+](=O)[O-])cc3)C2C(=O)N1c1ccccc1 (stereo not given)	0.528	-0.664 (inactive)	-1.81 (inactive)	-0.433 (inactive)	0.384 (inactive)	1.13	0.0183	0.738	0.871	0.762
CCCC=C(CCC)[C@@H](NS(=O)(=O)c1ccc(C(F)(F)F)cc1)c1ccc(-c2ccccc2)cc1	0.281	-2.08 (inactive)	0.524 (inactive)	-0.372 (inactive)	0.486 (inactive)	0.991	0.0445	0.059	0.664	0.618
CN(C)c1ccc(C(O)C2C=CC3C(=O)NC(=O)C3N2Nc2ccc(Cl)cc2Cl)cc1 (stereo not given)	-0.0936	0.126 (inactive)	-1.03 (inactive)	0.629 (inactive)	0.628 (inactive)	0.437	0.13	-0.0205	0.776	-0.214
O=C/C=C/c1ccc(/C=C/c2ccccc2)cc1	-0.378	-2.23 (inactive)	-0.0603 (inactive)	-0.141 (inactive)	-0.795 (inactive)	-0.0122	-0.128	-0.373	-0.479	0.609
CCCN1C(=O)[C@@]2(CCS(=O)(=O)c3ccccc3)N=C(c3ccc(OCCCO)cc3)O[C@H]2c2ccccc21	0.286	-4.26 (inactive)	-1.6 (inactive)	0.997 (inactive)	-1.61 (inactive)	-0.0174	0.0528	0.069	0.655	1.58
